Test results as given in PubChem BioAssay AID504660 (National Center for Advancing Translational Sciences (NCATS), 2011).
“And” between values parts separate entries of the source, which are not always exact repeats. Equal entries are not always repeated. Hit rate of the full screen: of about 360,000 compounds, about 3,700 (1%) were called active. Rule as the data show it: active = activation above about 30%; inactive = the rest. This excerpt belongs to a sample that is enriched for actives. Some structures have more than one record in an assay (separate samples or runs), and their calls can disagree.

target: D(1A) dopamine receptor (Homo sapiens) (UniProt P21728); experiment: Allosteric Agonists of the Human D1 Dopamine Receptor: qHTS; conditions: HEK293 T-REx D1 cells, calcium flux, agonist mode; at 2 µM; stronger effect = higher value; also: 0% is about no effect
In short: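 Agonism was scored from calcium flux recorded over 180 s (1 read/s) after pintool compound addition, following a 10-cycle baseline. Cells were inducible force-coupled HEK293 TREx D1, plated overnight at 30 C and loaded with no-wash calcium dye.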

Sequence of D(1A) dopamine receptor (Homo sapiens) (P21728 whole entry, looked up): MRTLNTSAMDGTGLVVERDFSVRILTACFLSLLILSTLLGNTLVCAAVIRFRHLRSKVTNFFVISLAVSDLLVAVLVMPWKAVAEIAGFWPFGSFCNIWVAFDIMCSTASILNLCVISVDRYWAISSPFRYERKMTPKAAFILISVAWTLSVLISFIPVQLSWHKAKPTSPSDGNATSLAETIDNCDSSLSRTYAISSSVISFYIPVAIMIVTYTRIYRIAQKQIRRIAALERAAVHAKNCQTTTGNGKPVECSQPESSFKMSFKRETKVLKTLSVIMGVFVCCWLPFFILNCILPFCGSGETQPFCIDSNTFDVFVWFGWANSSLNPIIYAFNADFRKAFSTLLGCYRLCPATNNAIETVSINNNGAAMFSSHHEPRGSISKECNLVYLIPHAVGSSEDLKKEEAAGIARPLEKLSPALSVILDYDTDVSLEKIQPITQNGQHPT

Row | SMILES | activation
1 | O=C(COC(=O)c1c2c(nc3ccccc13)CCCC2)c1ccc(Br)s1 | 8.91% (inactive)
2 | O=C(CNC(=O)c1ccc(Cl)cc1Cl)OC(C(=O)Nc1cc(C(F)(F)F)ccc1Cl)c1ccccc1 (stereo not drawn) | 6.6% (inactive)
3 | O=C(CCc1nc(CN2CCN(S(=O)(=O)c3ccc(Cl)cc3)CC2)no1)N1CCCCC1 | 12.7% (inactive)
4 | CCn1c2ccccc2c2nnc(N3CCN(c4cc(C)ccc4C)CC3)nc21 | -0.584% (inactive)
5 | O=C(NC1CC(=O)N(c2ccc(F)cc2)C1)c1cccs1 (stereo not drawn) | 1.75% (inactive)
6 | Cc1ccccc1NC(=S)NC(=O)Cc1ccc(Cl)cc1 | 69.1% (active)
7 | CC1CCCN(c2cc3c(cc2F)c(=O)c(S(=O)(=O)c2cccc(Cl)c2)cn3Cc2ccccc2)C1 (stereo not drawn) | -0.839% (inactive)
8 | CCc1ccc(Nc2nn3c(=O)c4cc5c(cc4nc3s2)OCO5)cc1 | 0.763% (inactive)
9 | CC(C)CCn1cnc2c1c(=O)n(CC(=O)NC(N)=O)c(=O)n2Cc1ccccc1 | 1.24% (inactive)
10 | NC(=O)C1=C[C@H](c2csc3ccccc23)C[C@H](OCc2ccc(CO)cc2)O1 | 203% (active)
11 | CC(=O)OC1=C(C(C)=O)N(Cc2ccccc2)S(=O)(=O)c2ccccc21 | -0.292% (inactive)
12 | Cc1ccccc1CNC(=O)CCCn1nc(C)c2sc3ccccc3c2c1=O | 5.39% (inactive)
13 | CN(C(=O)CN(CCO)CC(=O)N(C)C(C)(C)Cc1ccccc1)C(C)(C)Cc1ccccc1 | 40.5% (active)
14 | Cn1nc(-c2ccccc2)c(CO)c1Sc1ccccc1 | 2.17% (inactive)
15 | Cc1ccc2c(=O)oc(N(C)C)nc2c1 | 1.52% (inactive)
16 | CC(=O)Oc1ccccc1C(=O)Nc1ncc([N+](=O)[O-])s1 | 32.6% (active)
17 | CCc1nnc(SCC(=O)Nc2cc(OC)ccc2OC)nc1CC | 0.834% (inactive)
18 | Cc1cc(C(F)(F)F)c(C#N)c(SCC(=O)NC2CC2)n1 | 2.38% (inactive)
19 | COc1ccc(NC(=O)c2ccco2)cc1NC(=O)COc1ccc(C)c(C)c1 | -1.09% (inactive)
20 | Oc1ccc(Cl)cc1C1C=C(c2ccc3c(c2)OCO3)NC(c2ccc(F)c(Br)c2)N1 (stereo not drawn) | 16.4% (inactive)
21 | COc1ccc(S(=O)(=O)Nc2cccc3cccnc23)c(N)c1 | 4.45% (inactive)
22 | CCN(CC(=O)Nc1c(F)cccc1F)C(=O)c1ccc(S(=O)(=O)N2CCCCC2)cc1 | -0.0233% (inactive)

Row | SMILES | activation
23 | CCCn1c2ccccc2c2cnn(CC(=O)N(CC)c3cc(C)ccc3C)c(=O)c21 | 3.04% (inactive)
24 | CC(C)c1ccc(OCC(O)CN2CCN(c3ccccn3)CC2)cc1 (stereo not drawn) | 2.28% (inactive)
25 | CC/C(=N\NC(=S)NC(C)C)c1ccc(OC(F)F)cc1 | 0.526% (inactive)
26 | Cc1cc(NC(=O)c2ccc(-c3ccc(Cl)cc3)o2)cc(-c2nc3ncccc3o2)c1O | -0.471% (inactive)
27 | O=C(c1cc(COc2ccc(F)cc2F)on1)N1CCOCC1 | 2.85% (inactive)
28 | COc1ccc(C(=O)N2CCC(C(=O)Nc3ccc(C)cc3)CC2)cc1 | 1.17% (inactive)
29 | C/C(=N\NC(N)=S)c1ccncc1 | 0.713% (inactive)
30 | O=C(OCCN=C1NS(=O)(=O)c2ccccc21)c1cccc([N+](=O)[O-])c1 | 3% (inactive)
31 | CC(O)CNCCOc1cccc(Oc2ccccc2)c1 (stereo not drawn) | 4.04% (inactive)
32 | N=c1n(CCc2ccccc2)c2ccccc2n1Cc1ccccc1F | 100% (active)
33 | Cc1ccc(Cl)cc1N1CCN(C(=O)c2cccn3c(=O)c4cc(Cl)ccc4nc23)CC1 | 2.28% (inactive)
34 | O=C(Nc1ccc2nc(SCC(=O)N3CCCc4ccccc43)sc2c1)c1ccc(F)cc1 | 5.54% (inactive)
35 | COCCCNC(=O)c1c(NC(=O)c2cc(=O)c3cc(C)c(C)cc3o2)sc2c1CCCC2 | -1.72% (inactive)
36 | CC1CCN(S(=O)(=O)c2ccc3c(c2)N(CC(=O)NCc2ccccc2Cl)C(=O)CO3)CC1 | -2.16% (inactive)
37 | COc1cccc(-n2ccn(CC(=O)NCc3ccc(C)cc3)c(=O)c2=O)c1 | 14.3% (inactive)
38 | COc1ccc(CCNC(=O)CCCCn2c(=O)c3ccccc3n(Cc3ccccc3C)c2=O)cc1OC | 13.8% (inactive)
39 | Cc1noc(C)c1-c1ccc2ncnc(NCc3ccc(F)c(F)c3)c2c1 | 131% (active)
40 | O=C(Nc1cccc(-c2cccc(Cl)c2)c1)C1CCN(C2CCC2)CC1 | 33.2% (active)
41 | CN(C)CCCn1c(-c2ccc(Cl)cc2)csc1=Nc1ccccc1 | 39% (active)
42 | CSc1ccccc1-c1nnc(NC(=O)c2ccc3c(c2)OCCO3)o1 | 0.0799% (inactive)
43 | CCOc1cccc2c1N[C@@H](c1ccc(C(=O)O)cc1)[C@H]1CC=C[C@@H]21 | 7.61% (inactive)
44 | CCc1ccc(CNC(=O)c2ccc(CS(=O)c3ccc(Br)cc3)o2)cc1 (stereo not drawn) | 2.59% (inactive)

Row | SMILES | activation
45 | Cc1ccc(-n2c(SCC(=O)Nc3cccc(F)c3)nc3c(oc4ccccc43)c2=O)cc1C | 4.64% (inactive)
46 | CC(=O)NC(=S)NNC(=O)c1ccc(Br)cc1 | 0.645% (inactive)
47 | CCn1cc(C(=O)NCc2ccccc2)c(=O)c2cc(S(=O)(=O)N3CCCCC3)ccc21 | 1.41% (inactive)
48 | Cc1ccc(C)c(N2CCN(CCCNC(=O)Nc3ccc(Cl)cc3)CC2)c1 | 65.5% (active)
49 | COc1ccc(OCC(O)CN(C)C(=O)C(C)Oc2ccccc2)cc1 (stereo not drawn) | 3.18% (inactive)
50 | CCOC(=O)c1c(NC(=S)Nc2ccccc2)sc2c1CCN(C)C2 | 32.3% (active)
51 | CSCCC(NC(=O)COc1ccccc1)C(=O)OCCOc1ccc(F)cc1 (stereo not drawn) | 2.91% (inactive)
52 | COc1cc(C(=O)NCc2ccc(-n3cccc3)cc2)cc(OC)c1OC | 4.24% (inactive)
53 | O=C(CSc1ccc([N+](=O)[O-])cn1)Nc1ccc(N2CCOCC2)cc1 | 0.916% (inactive)
54 | COc1cccc(C(=O)NC2(C(F)(F)F)C(=O)Nc3c2c(=O)[nH]c(=O)n3-c2ccc(C)cc2)c1 (stereo not drawn) | -0.234% (inactive)
55 | CCN(CC)CCN(C(=O)c1ccc(N2C(=O)CCC2=O)cc1)c1nc2cc3c(cc2s1)OCO3 | 5.63% (inactive)
56 | Cc1ccc(Cl)cc1NC(=O)CSc1nc2ccccc2nc1Cc1ccccc1 | 3.58% (inactive)
57 | COc1cc(NC(=O)NCC2CCN(Cc3ccc(C)cc3)CC2)cc(OC)c1OC | 2.18% (inactive) and 0.967% (inactive)
58 | NC(=O)c1ccc(NC(=O)COC(=O)c2c3c(nc4ccccc24)/C(=C\c2ccc4c(c2)OCO4)CCC3)cc1 | 51.7% (active)
59 | COc1ccccc1OCCNCC(O)COc1cccc2[nH]c3ccccc3c12 (stereo not drawn) | 17.7% (inactive) and 34% (active)
60 | CCCCCN(C(=O)NC(=O)Nc1ccccc1C)S(C)(=O)=O | 4.03% (inactive)
61 | CC1Cc2cc(S(=O)(=O)CCC(=O)NCc3ccc(Cl)cc3)ccc2N1C(=O)C1CC1 (stereo not drawn) | 14% (inactive)
62 | Cc1ccc(NC(=O)c2oc3ccccc3c2NC(=O)Cc2cccs2)cc1 | 5.67% (inactive)
63 | COc1ccc(-n2ccnc(NCCc3ccc(Cl)cc3)c2=O)cc1OC | 1.51% (inactive)
64 | CCn1c(=O)cc(OCC(=O)Nc2cc(Cl)c(OC)cc2OC)c2ccccc21 | 0.964% (inactive)
65 | Cc1cc(C)nc(NC(=O)Nc2ccccc2C(F)(F)F)n1 | 7.87% (inactive)
66 | CCOc1ccc(CNC(=O)c2cc(=O)[nH]c3ccc(S(=O)(=O)N4CCCCC4)cc23)cc1 | -3.81% (inactive)

Row | SMILES | activation
67 | Cc1cccc(C(CC(=O)NCC2(c3ccccc3)CCCC2)c2ccccc2)c1O (stereo not drawn) | 2.41% (inactive)
68 | C=CCC1=C/C(=C\c2c(N)n3nc(CC(=O)N4CCOCC4)sc3nc2=O)C=C(OC)C1=O | 38.1% (active)
69 | CCOC(=O)C1CCN(Cc2ccc(-c3ccccc3)cc2)CC1 | 5.56% (inactive)
70 | CCCN1C(=O)C(Cc2nc3ccccc3c(=O)n2-c2ccccc2)c2cc(C)ccc21 (stereo not drawn) | 5.26% (inactive) and 5.84% (inactive)
71 | Cc1c(NC(=O)c2cc(-c3ccc(Cl)s3)nc3ccccc23)c(=O)n(-c2ccccc2)n1C | 0.635% (inactive)
72 | O=C(CNC(=O)c1ccc(Cl)c(C(F)(F)F)c1)OC(C(=O)Nc1cc(C(F)(F)F)ccc1Cl)c1ccccc1 (stereo not drawn) | 15.3% (inactive)
73 | CCCN(CCC)S(=O)(=O)c1ccc(C(=O)NNC(=O)c2cc(OC)c(OC)c(OC)c2)cc1 | 6.23% (inactive)
74 | CCn1cc(C(=O)OCC(=O)Nc2cc(C)cc(C)c2)c(=O)c2ccc(C)nc21 | -2.27% (inactive)
75 | N#C/C(=C\c1ccccc1F)c1nc2ccccc2c(=O)[nH]1 | 6.41% (inactive)
76 | O=C1CCCc2cc(S(=O)(=O)N3CCCC(C(=O)NCc4ccccc4)C3)ccc2N1 (stereo not drawn) | 1.11% (inactive)
77 | Cc1c(CCOC(=O)CC23CC4CC(CC(C)(C4)C2)C3)sc[n+]1Cc1ccc([N+](=O)[O-])cc1 | 35.6% (active)
78 | C/C(=N\NC(=O)CNC(=O)C(c1ccccc1)c1ccccc1)c1ccc(C)cc1 | 0.588% (inactive)
79 | Cc1nc(C(=O)NCc2ccccc2)sc1C1(C)CC(c2cccnc2)=NO1 (stereo not drawn) | 41.4% (active)
80 | CCc1c(C)sc(NC(=O)c2cccs2)c1C(N)=O | 0.933% (inactive)
81 | CCOc1cc(/C=C(\C#N)C(=O)Nc2ccccc2C)ccc1OCc1cc(=O)n2nc(CC)sc2n1 | 5.19% (inactive)
82 | c1ccc2c(c1)OCC(CNc1ncnc3nc[nH]c13)O2 (stereo not drawn) | 182% (active)
83 | Cc1cc(C)cc(NC(c2nnc(-c3cccc(F)c3)o2)c2ccc(F)cc2Cl)c1 (stereo not drawn) | 2.35% (inactive)
84 | Cc1c(CCO)sc[n+]1CC(=O)OC12CC3CC(CC(C3)C1)C2 | 2.73% (inactive)
85 | COc1ccc(S(=O)(=O)NCc2cccn2Cc2cccc(C)c2)cc1 | 23.9% (inactive)
86 | Cc1ccccc1OCCC(=O)OCC(=O)NC(C)c1ccccc1 (stereo not drawn) | 1.35% (inactive)
87 | CN(Cc1ccccc1)C(=O)CCS(=O)(=O)c1cc(Br)cc2c1N(C(=O)C1CC1)CC2 | 0.148% (inactive)
88 | COc1ccc(C(=O)C2CCCN(S(=O)(=O)c3cccc(C)c3)C2)c(C)c1 (stereo not drawn) | 12.7% (inactive)
